From PubChem
TCR act = Activators of T cell receptors: qHTS campaign. AID 504894, 2011. 330,000 tested, under 10 active. primary human leukocytes, anti-CD3, IL-2 HTRF, 48 h. Potency, µM (top dose mostly 9.22 µM), inactives show at the highest dose activation of IL-2 secretion, hits mostly activators; further: % of control where 0% means no effect
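HTRF read-out of IL-2 secretion: europium cryptate donor excited at 320nm, d2 acceptor emission at 665nm. Cells were primary human leukocytes incubated 48 hr with compounds and a-CD3 beads, supplying TCR signal only.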
uPA surface inh = qHTS for Inhibitors of Cell Surface uPA Generation; cell surface uPA generation assay, qHTS; Potency, µM (titrated, usually from 38.3 µM), for inactives: at the highest dose activity change, negative = inhibition, actives largely listed as inhibitors; actives 0.31% (n = 330,000); AID 540303, 2011; active means well fitted inhibition curve with a large enough effect; inconclusive means small, poorly fitted or top-dose-only effect; inactive means no such curve, though single readings can be large or run the other way; tested in mouse RAW 264.7 cells; further: potency means the concentration at half of the fitted maximal effect; on the % scale 0 is the no-effect control and ±100 the full control effect; nearly all actives have a fitted effect of over 55% in size
Sfp inh = qHTS Assay for Inhibitors of Bacillus subtilis Sfp phosphopantetheinyl transferase (PPTase) | 4'-phosphopantetheinyl transferase ffp (Bacillus subtilis), Q9F4F7 | Biochemical Sfp PPTase activity, qHTS | Potency, µM, for the others: largest response in the series, negative = inhibition, hits mostly inhibitors | actives 3.5% (n = 310,000);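 further: the enzyme is Sfp with the accession as filed and its product quenches rhodamine fluorescence; potency means the concentration at half of the fitted maximal effect; 0% = enzyme reaction without inhibitor and -100% = no enzyme wells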
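Buffer: 50 mM Hepes-Na pH 7.6, 10 mM MgCl2, 0.01% Nonidet P-40, 0.01% BSA. Enzyme 15 nM, pre-exposed to compound 15 min; substrates then added and fluorescence change tracked over 30 min.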
ClpP mod = qHTS Assay for Activators of ClpP; ATP-dependent Clp protease proteolytic subunit (Bacillus subtilis (strain 168)), P80244; purified B. subtilis ClpP, FRET peptide cleavage, 20 min; Potency, µM (highest dose often 57.5 µM), for inactives: top-dose activity change, negative = active; actives 1.9% (n = 340,000); AID 651965, 2013; active means well fitted falling curve with a large enough effect; inconclusive means small, poorly fitted or top-dose-only effect; inactive means no such curve, though single readings can be large or run the other way; further: potency means the concentration at half of the fitted maximal effect; the source files actives as falling curves though it sought activators and does not explain the sign; nearly all actives have a fitted effect of over 65% in size
Target sequence (P80244 whole entry, looked up): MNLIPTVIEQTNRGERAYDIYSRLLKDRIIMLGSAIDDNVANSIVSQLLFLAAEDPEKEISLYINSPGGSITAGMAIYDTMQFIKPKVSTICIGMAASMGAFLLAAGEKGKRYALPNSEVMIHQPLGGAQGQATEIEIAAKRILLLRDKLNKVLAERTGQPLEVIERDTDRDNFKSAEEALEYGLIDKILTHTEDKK
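ClpP 10 microg/mL final, pH 8 Tris/KCl buffer with BSA, glycerol, Tween-20; compound pinned in; FRET-FV substrate; RT 20 min; Ex320/Em430; ΔFRET vs ADEP 5.8 microM, DMSO, no enzyme.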
* marks the source's active call; other numbers are inactive results; ? = inconclusive; / = no result given; [ ] = remark or other dose. Only some compounds are listed: those with a hit (about 4.2% of all), similar ones and a draw of the others. Unless noted, the call rests on the fitted dose curve; in most records, active means well fitted curve in the direction sought with a large enough effect; inconclusive means small, poorly fitted or top-dose-only effect, or another doubt; inactive means no such curve, though single readings can be large; an effect the other way counts as inactive or inconclusive.

SMILES	TCR act	uPA surface inh	Sfp inh	ClpP mod
O=Cc1ccnc2ccccc12	/	/	/	-2%
COCCNC(=S)N/N=C/c1ccccc1C(=O)O	-5%	2%	63µM*	-5%
CCc1ccc(NC(=O)CCS(=O)(=O)c2cccc3nsnc23)cc1	-2%	4%	79µM*	0%
Cc1ncc(CO)c(/C=N/NC(=O)c2ccoc2C)c1O	-32%	-3%	/	25µM*
CCCCC/C=C\C/C=C\CCCCCCCC(=O)NCC(=O)O	/	/	16%	/
COc1ccc(S(=O)(=O)N2CCOCC2)cc1NC(=O)CSc1n[nH]c(C(C)C)n1	-4%	-1%	25µM*	/
O=C(N=Nc1ccc(NOC(=O)c2ccccc2Br)cc1)c1ccccc1O	/	/	79µM*	/
COc1ccc(CNC(=O)c2cc(=O)[nH]c3ccc(S(=O)(=O)N4CCCC4)cc23)c(OC)c1	/	/	/	-1%
Cc1cccc(Nc2nc(NCCCN3CCOCC3)nc(N)c2[N+](=O)[O-])c1	-6%[46.1 µM]	11%	3%	20µM*
COc1ccc(NS(=O)(=O)c2cc(NC(=O)/C=C/c3ccccc3OC)ccc2N2CCCCC2)cc1	-2%[46.1 µM]	9%	10%	-14%
COc1ccc(C2Nc3ccccc3C(=O)N2Cc2ccccc2)cc1COc1ccc([N+](=O)[O-])c(C)c1 (stereo not given)	/	/	/	-6%
CC(=O)Nc1ccc(NC(=O)c2cc3c(=O)n(Cc4cccnc4)ccc3nc2C)cc1	/	/	/	-15%
CCC(=O)Nc1nc(C)c(-c2csc(Nc3cccc(C(=O)O)c3)n2)s1	/	-3%	20µM*	1%
COCCn1c(C)cc(C2=NNC(=Nc3ccccc3)SC2)c1C	7%	-1%	22µM*	3%
Cc1cc(C)c2c(c1)/C(=N/NC(=O)c1cc(C)oc1C)CCC2	-4%[46.1 µM]	1%	4%	-13%
CC(C)(C)OC(=O)NCCCCCNC(=O)c1[nH]cnc1C(=O)Nc1ccc(Cl)cc1	0%	6.3µM*	/	-11%
Cc1nonc1C(=O)N/N=C/c1ccc(O)c(O)c1	0%[46.1 µM]	-6%	-6%	28µM*
Cn1c(=O)cc(Cl)[nH]c1=O	7%	1%	16%	/
Cc1cc(C)c2cc(C#N)c(NCCNC(=O)c3ccncc3)nc2c1	/	/	/	-24%
CCOC(=O)c1c2c(c(=S)n(-c3ccccc3)c1N)CCC2	8%	0%	13µM*	-4%
Cc1ccc(/C=C/C(=O)c2ccc(C)cc2)cc1	0%[46.1 µM]	/	-3%	0%
CCOC(=O)c1ccc(NC(=O)CCc2nc(-c3ccc(Cl)cc3)no2)cc1	3%	5%	89µM*	4%
C(=N\Nc1ccccn1)/c1c[nH]c2ccccc12	-3%	-9%	?	/
CCc1cc(/C=C/c2ccnc3ccccc23)ccc1N(C)C	/	/	/	-1%
C=CCN1C(=O)/C(=C2/Sc3ccccc3N2CCCS(=O)(=O)O)SC1=S	4%	1%	45µM*	-2%
SMILES	TCR act	uPA surface inh	Sfp inh	ClpP mod
CCCNC(=O)c1ccc(N2CCC3(CC2)CC(c2ccccc2)=NO3)c(NC(=O)c2ccccc2)c1	3%	12%	56µM*	?
CCCCc1cc(=O)oc2cc(C)cc(OCC(=O)O)c12	-1%	/	19%	8.9µM*
C=CCN1CCN(C(c2ccc(Cl)cc2)c2nnnn2CCc2ccc(OC)c(OC)c2)CC1 (stereo not given)	2%	1%	4%	2%
CCN1CCN(S(=O)(=O)c2ccc3ccccc3c2)CC1	/	/	21%	-1%
CCc1ccc2[nH]c(=O)c(CN(Cc3ccccc3)Cc3nnnn3Cc3ccccc3)cc2c1	/	/	/	25µM*
O=C(O)c1cccc(N2C(=O)C3C4C=CC(C4=C(c4ccccc4)c4ccccc4)C3C2=O)c1 (stereo not given)	1%	-3%	35µM*	/
CCOC(=O)C1CCN(C(=O)COC(=O)c2nn(C)c(=O)c3ccccc23)CC1	-2%	9%	/	-4%
O=C1N=C(O)CN1/N=C\c1ccc(-c2ccc([N+](=O)[O-])cc2)o1	/	/	-3%	/
O=C1C=C(OCCF)CC(c2ccc(Br)cc2)O1 (stereo not given)	/	/	/	1%
COc1ccc(C2/C(=C(\O)c3ccc4c(c3)OCCO4)C(=O)C(=O)N2Cc2ccco2)c(OC)c1 (stereo not given)	-1%[46.1 µM]	1%	-23%	0%
